# Measured values reported in PubChem BioAssay (NCATS).
# Inconclusive results are not listed. Entries that show only a call come without a potency. Active and inactive are the calls of the source. Unless noted, calls follow the shape of the dose curve; as a rule, active = well fitted curve in the direction sought with a large enough effect; inconclusive = small, poorly fitted or top-dose-only effect, or another doubt; inactive = no such curve, though single readings can be large; an effect the other way counts as inactive or inconclusive.
# Assays:
# [1] = Cell Viability - LYMP2-004 (AID 966); also: nearly all actives have a fitted effect of over 65% in size
# Summary of the method: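 Cells seeded 2500/well, rested 5 hr at 37 C, dosed across a concentration series, incubated 24 hr at 37 C, then CellTiter-Glo added for 30 min at room temperature and luminescence read. Hill fitting gave AC50.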
# [2] = Cell Viability - LYMP2-005 (AID 967); also: series mostly up to about 92 µM
# Summary of the method: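 LYMP2-005 human lymphoblastoid cells (2500/well) were treated with compounds for 24 h at 37 C. Intracellular ATP was then measured by CellTiter-Glo luminescence after 30 min at room temperature. AC50 values came from Hill-equation fits of qHTS concentration-response data.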
# [3] = Cell Viability - LYMP2-009 (AID 968); also: series mostly up to about 92 µM; nearly all actives have a fitted effect of over 55% in size
# [4] = Cell Viability - LYMP2-011 (AID 969); also: nearly all actives have a fitted effect of over 60% in size
# Summary of the method: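 2500 cells/well, 5 hr 37 C; compound added, 24 hr 37 C; CellTiter-Glo 30 min RT; luminescence. qHTS concentration-response, Hill-equation AC50. Tetraoctylammonium bromide positive control.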
# [5] = Cell Viability - LYMP2-013 (AID 970); also: series mostly up to about 92 µM; nearly all actives have a fitted effect of over 55% in size
# Summary of the method: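 qHTS; 2500 lymphoblastoid cells/well; 5 hr 37 C settle; cpd 24 hr 37 C; CellTiter-Glo, 30 min RT; luminescence. AC50 = Hill fit.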
# [6] = Cell Viability - LYMP2-015 (AID 971); also: nearly all actives have a fitted effect of over 55% in size
# Summary of the method: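 Luminescent ATP read-out (CellTiter-Glo) served as the viability measure after lymphoblastoid cells were exposed to compounds for 24 hours at 37 C. Concentration-response data were fitted with the Hill equation to give AC50.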
# [7] = Cell Viability - LYMP2-017 (AID 972); also: series mostly up to about 92 µM; nearly all actives have a fitted effect of over 55% in size
# Summary of the method: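 2500 cells/well, 5 h 37 C; cpd 24 h 37 C in complete medium; CellTiter-Glo, 30 min RT; luminescence (ATP). AC50 via Hill fit, qHTS.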
# [8] = Cell Viability - LYMP2-021 (AID 974)
# Summary of the method: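 Plate 2500 lymphoblastoid cells per well and incubate 5 hr at 37 C. Add compounds over a concentration range and incubate 24 hr at 37 C. Add CellTiter-Glo, wait 30 min at room temperature, read luminescence.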
# [9] = Cell Viability - LYMP2-023 (AID 975)
# Summary of the method: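 2500 cells/well, 5 hr 37 C; cpd 24 hr 37 C; CellTiter-Glo, 30 min RT; luminescence. qHTS conc-response, Hill fit -> AC50. Pos ctrl tetraoctylammonium bromide.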
# [10] = Cell Viability - LYMP2-025 (AID 976); also: series mostly up to about 92 µM
# Summary of the method: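 Seed 2500 LYMP2-025 cells/well; 5 hr at 37 C; add compound; 24 hr at 37 C; add CellTiter-Glo; 30 min RT; read luminescence. AC50 from Hill-modelled concentration-response.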
# [11] = Cell Viability - LYMP2-002 (AID 977); also: series mostly up to about 92 µM
# Summary of the method: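 Luminescent ATP readout (CellTiter-Glo, 30 min room temperature) after 24 h compound exposure at 37 C of a human lymphoblastoid line, 2500 cells/well. AC50 values derived by standard Hill fitting of qHTS concentration-response data.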
# [12] = Cell Viability - LYMP2-006 (AID 978); also: series mostly up to about 92 µM; nearly all actives have a fitted effect of over 60% in size
# Summary of the method: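 Potency values are Hill-fit AC50s for decreases in intracellular ATP (CellTiter-Glo luminescence). LYMP2-006 lymphoblastoid cells, 2500 per well, were exposed to compound in complete culture medium for 24 hr at 37 C.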
# [13] = Cell Viability - LYMP2-007 (AID 979);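 also: cells exposed to compound for 24 h before reading; nearly all actives have a fitted effect of over 60% in size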
# Summary of the method: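 Luminescent ATP signal (CellTiter-Glo) serves as the viability read-out after 24 hr compound treatment of lymphoblastoid cells in complete medium at 37 C. Concentration-response data were fitted to the Hill equation to give AC50 values.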
# [14] = Cell Viability - LYMP2-008 (AID 980); also: nearly all actives have a fitted effect of over 60% in size
# Summary of the method: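 qHTS, human lymphoblastoid line, 2500 cells/well; 5 hr preincubation, 24 hr compound, 37 C. CellTiter-Glo ATP luminescence. AC50 via Hill equation. Tetraoctylammonium bromide positive control.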
# [15] = Cell Viability - LYMP2-010 (AID 981); also: nearly all actives have a fitted effect of over 55% in size
# Summary of the method: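 Luminescent ATP signal (CellTiter-Glo) served as the viability read-out. Cells of the human lymphoblastoid line were treated with compound over a concentration range for 24 hours at 37 C, and AC50 values came from Hill-equation modeling.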
# [16] = Cell Viability - LYMP2-012 (AID 982)
# [17] = Cell Viability - LYMP2-014 (AID 983); also: series mostly up to about 92 µM; nearly all actives have a fitted effect of over 50% in size
# Summary of the method: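 Luminescent ATP signal (CellTiter-Glo, 30 min at room temperature) serves as the viability read-out after 24 hr compound exposure at 37 C. Cells were seeded at 2500 per well and settled 5 hr beforehand.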
# [18] = Cell Viability - LYMP2-016 (AID 984); also: nearly all actives have a fitted effect of over 55% in size
# Summary of the method: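 Cytotoxicity was scored by luminescent ATP content (CellTiter-Glo) after 24 h compound exposure at 37 C of a human lymphoblastoid line at 2500 cells/well. Concentration-response data were fitted to the Hill equation for AC50.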
# [19] = Cell Viability - LYMP2-018 (AID 985); also: nearly all actives have a fitted effect of over 50% in size
# Summary of the method: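 Luminescent ATP signal (CellTiter-Glo, read after 30 min at room temperature) reports viable cells after 24 hr compound treatment at 37 C. Concentration-response data were fitted to the standard Hill equation for AC50.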
# [20] = Cell Viability - LYMP2-020 (AID 986)
# Summary of the method: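 Luminescent ATP signal (CellTiter-Glo, 30 min at room temperature) is the read-out after 24 h compound treatment of lymphoblastoid cells at 37 C. AC50 values come from Hill-equation fits across concentrations.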
# [21] = Cell Viability - LYMP2-022 (AID 987); also: nearly all actives have a fitted effect of over 55% in size
# Summary of the method: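 qHTS: human lymphoblastoid cells 2500/well; 5 hr 37 C; cpd added; 24 hr 37 C; CellTiter-Glo, 30 min RT; luminescence. AC50 via Hill fit; tetraoctylammonium bromide positive ctrl.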
# [22] = Cell Viability - LYMP2-024 (AID 988); also: nearly all actives have a fitted effect of over 60% in size
# Summary of the method: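 Steps: seed 2500 cells/well, 5 hr 37 C; add compound, 24 hr 37 C; add CellTiter-Glo, 30 min room temperature; read luminescence. AC50 derived by Hill modelling of concentration-dependent ATP loss.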
# [23] = Cell Viability - LYMP2-026 (AID 989); also: nearly all actives have a fitted effect of over 50% in size
# Summary of the method: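 Luminescent ATP signal (CellTiter-Glo, 30 min room temperature) measures viable lymphoblastoid cells after 24 hr compound treatment at 37 C. Decreased ATP reflects acute toxicity; AC50 values come from Hill-equation modeling.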
# [24] = Cell Viability - LYMP1-002 - Assay at 24 hr (AID 993)
# Summary of the method: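 Cells plated 2500/well, 5 hr 37 C; compounds added, 24 hr 37 C; CellTiter-Glo added, 30 min RT; luminescence read. Tetraoctylammonium bromide positive control. Hill-equation AC50.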
# [25] = Cell Viability - LYMP1-002 - Assay at 40 hr (AID 994); also: nearly all actives have a fitted effect of over 60% in size
# Summary of the method: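 Luminescent ATP signal served as the viability readout, with decreases taken as toxicity. Cells were treated with compounds across a concentration range for 40 hours at 37 C, and AC50 values came from standard Hill modeling.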
# [26] = molecular target: ATP-dependent 6-phosphofructokinase (Trypanosoma brucei brucei) (UniProt O15648); test: qHTS Assay to Find Inhibitors of T. brucei phosphofructokinase: hit validation (AID 492961);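 also: luminescence reports ADP formed as PFK phosphorylates fructose-6-phosphate with ATP; series mostly up to about 51 µM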
# Summary of the method: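 PFK 1.25 nM, F6P 0.5 mM, ATP 0.1 mM, MgCl2 5 mM, 0.1 M TEA pH 8.0, Tween20 0.01%, BSA 0.1%; 45 min RT. ADP-Glo two-step detection, luminescence. qHTS titration; curve fitting with curve-class categorization.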
# [27] = molecular target: Ubiquitin carboxyl-terminal hydrolase 1 (Homo sapiens) (UniProt O94782); test: Inhibitors of USP1/UAF1: Pilot qHTS (AID 504865);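 also: rhodamine fluorescence freed from ubiquitin-rhodamine substrate followed over time; top concentration of the series differs between compounds; nearly all actives have a fitted effect of over 35% in size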
# Summary of the method: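 Deubiquitinase activity followed as kinetic rhodamine fluorescence release from 150 nM Ub-Rho. 1 nM USP1/UAF1 with compound, after 15 min room-temperature preincubation, in HEPES pH 7.8 buffer containing TCEP, EDTA, BSA and Tween-20.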
# [28] = molecular target: Estrogen receptor (Homo sapiens) (UniProt P03372); test: qHTS assay for small molecule antagonists of estrogen receptor alpha signaling (AID 588513; active = well fitted curve in the direction sought with a large enough effect in the signal ratio, with a control signal flat, not every such curve was filed as active; the % refers to the signal ratio)
# Summary of the method: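 Antagonist mode: inhibition of 0.5 nM 17-beta-estradiol-driven beta-lactamase reporter in HEK 293 ER-alpha-UAS-bla cells, 18 h at 37C, CCF4 readout after 2 h at RT. Normalised to estradiol and DMSO; titration fitted to Hill.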
# [29] = molecular target: Estrogen receptor (Homo sapiens) (UniProt P03372); test: qHTS assay for small molecule agonists of estrogen receptor alpha signaling (AID 588514; calls by dose curve; also: nearly all actives have a fitted effect of over 70% in size)
# Summary of the method: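 Cells were plated at 5000/well, incubated 4 hrs at 37 C, dosed with compound titration series, incubated 18 hrs at 37 C, loaded with CCF4 dye for 2 hrs at RT, then fluorescence was read.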
# [30] = molecular target: Bile acid receptor (Homo sapiens) (UniProt Q96RI1); test: qHTS assay for small molecule antagonists of farnesoid X receptor signaling (AID 588526; calls by dose curve)
# Summary of the method: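 Concentration-response titrations were fitted to the Hill equation for half-maximal inhibition and maximal response, with data normalised to 50 uM chenodeoxycholic acid and DMSO control wells. Cells: FXR-UAS-bla HEK293T, dialyzed FBS.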
# [31] = molecular target: Glucocorticoid receptor (Homo sapiens) (UniProt P04150); test: qHTS assay for small molecule antagonists of glucocorticoid receptor signaling (AID 588533; active = well fitted inhibition curve with a large enough effect in the signal ratio, with a control signal flat, not every such curve was filed as active; the % refers to the signal ratio;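 also: cells stimulated with 2 nM dexamethasone as agonist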)
# Summary of the method: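 Antagonist-mode qHTS: compound titrations added to GRE-bla HeLa cells, then dexamethasone 2 nM final; 18 h, 37 C. CCF4 FRET fluorescence normalized to dexamethasone and DMSO; IC50 from Hill fit.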
# [32] = molecular target: Peroxisome proliferator-activated receptor gamma (Homo sapiens) (UniProt P37231); test: qHTS assay for small molecule agonists of peroxisome proliferator-activated receptor gamma signaling (AID 588536; active = well fitted curve in the direction sought with a large enough effect in the signal ratio, with a control signal flat, not every such curve was filed as active; the % refers to the signal ratio)
# Summary of the method: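 HEK293 UAS-bla reporter line, 1% charcoal/dextran FBS; titration, 16 h, 37 C; CCF4 loading 2 h RT; fluorescence 460/530 nm. Normalized to rosiglitazone 2 uM = 100%, DMSO = 0%.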
# [33] = qHTS assay for small molecule agonists of retinoid X receptor alpha signaling (AID 588544; calls by dose curve); settings: HEK293T RXRa-UAS-bla, beta-lactamase reporter, 18 h; 530 nm emission
# [34] = molecular target: Retinoic acid receptor RXR-alpha (Homo sapiens) (UniProt P19793); test: as above
# [35] = molecular target: Thyroid hormone receptor beta (Homo sapiens) (UniProt P10828); test: qHTS assay for small molecule agonists of thyroid hormone receptor beta signaling (AID 588545; calls by dose curve)
# Summary of the method: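 Stimulation of a TR-driven beta-lactamase reporter was quantified in GripTite HEK 293 cells. Compound series ran for 18 hrs; curves were normalized to T3 and DMSO controls and fitted to yield EC50.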
# [36] = molecular target: Thyroid hormone receptor beta (Homo sapiens) (UniProt P10828); test: qHTS assay for small molecule antagonists of thyroid hormone receptor beta signaling (AID 588547; active = well fitted inhibition curve with a large enough effect in the signal ratio, with a control signal flat, not every such curve was filed as active; the % refers to the signal ratio;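 also: cells stimulated with 0.4 nM T3 agonist during compound exposure; series mostly up to about 77 µM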); settings: TR-UAS-bla HEK293, beta-lactamase ratio, antagonist mode, 18 h
# Summary of the method: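 TR-UAS-bla GripTite HEK293 cells in 2% charcoal/dextran FBS medium were preincubated 4 h at 37 C, given compound (0.59 nM to 92 uM) plus 0.4 nM T3 (final) for 18 h, then CCF4 for 2 h at RT; Hill fit gave IC50.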
# [37] = molecular target: Voltage-gated inwardly rectifying potassium channel KCNH2 (Homo sapiens) (UniProt Q12809); test: qHTS Assay for Small Molecule Inhibitors of the Human hERG Channel Activity (AID 588834);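 also: top concentration of the series differs between compounds; lower thallium flux fluorescence means stronger hERG block; nearly all actives have a fitted effect of over 50% in size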
# Summary of the method: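 Kinetic FDSS fluorescence; U2OS + hERG BacMam (~100 virus particles/cell); FluxOR Tl+ flux; ~10 min cpd; AC50 (Hill).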
# [38] = molecular target: Luciferin 4-monooxygenase (Photinus pyralis) (UniProt P08659); test: Biochemical firefly luciferase enzyme assay for NPC (AID 624030);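 also: purified P. pyralis luciferase at 10 nM with luciferin and ATP substrate; series mostly up to about 59 µM; nearly all actives have a fitted effect of over 70% in size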
# Summary of the method: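 Counter-screen for direct inhibition of the luciferase enzyme by approved-drug library compounds, run at 10 nM enzyme in 50 mM Tris acetate (final). Luminescence was read within 5 min of enzyme-buffer addition and normalized to PTC124 versus DMSO (0%).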
# [39] = S16 Schwann cell viability assay (CellTiter-Glo assay) (AID 624031);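 also: cellular ATP luminescence as a viability measure; series mostly up to about 58 µM; nearly all actives have a fitted effect of over 70% in size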
# Summary of the method: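 This viability control uses native rat S16 Schwann cells grown in DMEM plus 10% FBS. After a 24 h compound treatment at 37 °C, CellTiter-Glo luminescence reports ATP content, scaled against DMSO-treated and cell-free wells.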
# Sequence of Estrogen receptor (Homo sapiens) (P03372 whole entry, looked up): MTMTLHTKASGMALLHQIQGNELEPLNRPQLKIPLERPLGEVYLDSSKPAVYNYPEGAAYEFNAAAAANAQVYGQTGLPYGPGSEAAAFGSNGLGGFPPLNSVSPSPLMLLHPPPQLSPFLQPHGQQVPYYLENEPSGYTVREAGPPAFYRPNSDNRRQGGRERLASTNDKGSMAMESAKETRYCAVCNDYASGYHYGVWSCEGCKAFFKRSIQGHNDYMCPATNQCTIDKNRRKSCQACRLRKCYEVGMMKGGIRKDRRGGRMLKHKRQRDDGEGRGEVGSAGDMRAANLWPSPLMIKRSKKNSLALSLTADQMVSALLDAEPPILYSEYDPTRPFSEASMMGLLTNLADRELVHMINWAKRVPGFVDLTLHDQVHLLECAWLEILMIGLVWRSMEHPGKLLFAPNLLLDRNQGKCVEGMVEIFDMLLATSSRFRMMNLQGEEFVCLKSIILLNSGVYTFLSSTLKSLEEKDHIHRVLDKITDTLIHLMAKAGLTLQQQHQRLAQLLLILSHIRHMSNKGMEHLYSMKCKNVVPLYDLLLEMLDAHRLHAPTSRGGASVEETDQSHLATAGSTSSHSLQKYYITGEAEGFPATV
# Sequence of Thyroid hormone receptor beta (Homo sapiens) (P10828 whole entry, looked up): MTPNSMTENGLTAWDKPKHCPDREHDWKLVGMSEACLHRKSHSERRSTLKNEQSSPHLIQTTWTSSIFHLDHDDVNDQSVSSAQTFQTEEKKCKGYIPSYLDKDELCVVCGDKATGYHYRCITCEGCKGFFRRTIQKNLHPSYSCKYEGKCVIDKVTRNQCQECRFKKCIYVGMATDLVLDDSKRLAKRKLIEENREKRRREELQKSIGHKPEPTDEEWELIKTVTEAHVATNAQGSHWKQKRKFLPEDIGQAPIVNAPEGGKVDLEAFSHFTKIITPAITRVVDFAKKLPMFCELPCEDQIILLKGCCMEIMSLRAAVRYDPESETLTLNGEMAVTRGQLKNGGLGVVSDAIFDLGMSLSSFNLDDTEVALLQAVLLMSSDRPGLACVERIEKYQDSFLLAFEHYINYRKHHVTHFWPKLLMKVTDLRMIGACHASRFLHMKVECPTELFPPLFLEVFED
# Sequence of Retinoic acid receptor RXR-alpha (Homo sapiens) (P19793 whole entry, looked up): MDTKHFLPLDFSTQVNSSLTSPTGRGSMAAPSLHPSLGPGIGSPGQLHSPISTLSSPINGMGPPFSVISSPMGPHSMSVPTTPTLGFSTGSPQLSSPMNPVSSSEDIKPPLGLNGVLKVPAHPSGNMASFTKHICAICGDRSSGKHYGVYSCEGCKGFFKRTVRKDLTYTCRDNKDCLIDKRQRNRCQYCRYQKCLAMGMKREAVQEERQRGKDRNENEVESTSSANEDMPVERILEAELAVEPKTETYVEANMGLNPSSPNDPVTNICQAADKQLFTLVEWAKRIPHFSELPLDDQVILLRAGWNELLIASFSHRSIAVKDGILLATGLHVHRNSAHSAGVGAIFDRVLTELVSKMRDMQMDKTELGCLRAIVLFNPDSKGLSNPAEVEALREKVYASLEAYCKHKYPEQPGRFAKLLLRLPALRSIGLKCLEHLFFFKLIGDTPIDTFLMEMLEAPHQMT
# Sequence of Glucocorticoid receptor (Homo sapiens) (P04150 whole entry, looked up): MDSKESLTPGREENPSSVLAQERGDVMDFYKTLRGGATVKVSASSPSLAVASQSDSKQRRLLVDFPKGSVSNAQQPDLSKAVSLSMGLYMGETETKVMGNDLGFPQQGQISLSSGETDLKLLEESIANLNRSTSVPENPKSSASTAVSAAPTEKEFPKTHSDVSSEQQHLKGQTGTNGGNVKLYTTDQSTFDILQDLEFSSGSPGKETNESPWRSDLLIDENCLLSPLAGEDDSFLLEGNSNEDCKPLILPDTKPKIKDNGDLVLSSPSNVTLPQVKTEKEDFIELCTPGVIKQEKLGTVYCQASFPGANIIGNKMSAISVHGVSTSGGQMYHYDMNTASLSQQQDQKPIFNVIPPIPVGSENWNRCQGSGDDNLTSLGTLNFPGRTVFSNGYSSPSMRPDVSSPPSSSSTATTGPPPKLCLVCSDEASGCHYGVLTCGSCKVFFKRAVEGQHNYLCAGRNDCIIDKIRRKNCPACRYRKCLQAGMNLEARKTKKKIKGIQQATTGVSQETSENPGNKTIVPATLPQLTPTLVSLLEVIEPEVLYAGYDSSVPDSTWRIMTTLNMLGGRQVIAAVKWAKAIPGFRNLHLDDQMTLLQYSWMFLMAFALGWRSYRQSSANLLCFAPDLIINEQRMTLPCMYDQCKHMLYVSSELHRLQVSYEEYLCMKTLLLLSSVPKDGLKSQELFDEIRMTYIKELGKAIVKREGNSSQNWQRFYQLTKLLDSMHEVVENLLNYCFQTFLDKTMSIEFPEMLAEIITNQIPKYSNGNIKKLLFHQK
# Sequence of Bile acid receptor (Homo sapiens) (Q96RI1 whole entry, looked up): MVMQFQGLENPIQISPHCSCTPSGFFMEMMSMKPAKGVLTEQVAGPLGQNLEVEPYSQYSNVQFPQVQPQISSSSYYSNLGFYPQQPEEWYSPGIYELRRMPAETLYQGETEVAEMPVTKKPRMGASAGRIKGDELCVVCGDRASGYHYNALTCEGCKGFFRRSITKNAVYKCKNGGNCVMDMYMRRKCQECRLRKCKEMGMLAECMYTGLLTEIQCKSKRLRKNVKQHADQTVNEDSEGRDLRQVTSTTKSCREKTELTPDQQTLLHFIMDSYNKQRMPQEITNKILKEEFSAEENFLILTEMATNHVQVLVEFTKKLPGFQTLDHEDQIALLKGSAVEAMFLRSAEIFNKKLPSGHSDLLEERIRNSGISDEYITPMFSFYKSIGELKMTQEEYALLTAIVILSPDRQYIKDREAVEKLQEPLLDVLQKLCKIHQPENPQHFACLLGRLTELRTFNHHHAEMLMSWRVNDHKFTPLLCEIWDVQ
# Sequence of Peroxisome proliferator-activated receptor gamma (Homo sapiens) (P37231 whole entry, looked up): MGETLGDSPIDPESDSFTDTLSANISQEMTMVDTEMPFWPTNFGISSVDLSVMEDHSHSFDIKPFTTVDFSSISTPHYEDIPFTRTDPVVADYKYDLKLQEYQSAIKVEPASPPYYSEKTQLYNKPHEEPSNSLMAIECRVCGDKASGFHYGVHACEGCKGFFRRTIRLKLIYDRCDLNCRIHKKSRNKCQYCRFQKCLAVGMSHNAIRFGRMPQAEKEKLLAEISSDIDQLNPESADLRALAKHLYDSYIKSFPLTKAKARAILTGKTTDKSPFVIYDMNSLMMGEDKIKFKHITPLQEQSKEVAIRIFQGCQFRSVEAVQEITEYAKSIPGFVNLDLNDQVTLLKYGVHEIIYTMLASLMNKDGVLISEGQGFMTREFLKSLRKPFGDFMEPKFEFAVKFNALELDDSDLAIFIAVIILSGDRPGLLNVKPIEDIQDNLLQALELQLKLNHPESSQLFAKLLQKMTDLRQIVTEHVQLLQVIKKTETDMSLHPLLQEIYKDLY
# Sequence of Voltage-gated inwardly rectifying potassium channel KCNH2 (Homo sapiens) (Q12809 whole entry, looked up): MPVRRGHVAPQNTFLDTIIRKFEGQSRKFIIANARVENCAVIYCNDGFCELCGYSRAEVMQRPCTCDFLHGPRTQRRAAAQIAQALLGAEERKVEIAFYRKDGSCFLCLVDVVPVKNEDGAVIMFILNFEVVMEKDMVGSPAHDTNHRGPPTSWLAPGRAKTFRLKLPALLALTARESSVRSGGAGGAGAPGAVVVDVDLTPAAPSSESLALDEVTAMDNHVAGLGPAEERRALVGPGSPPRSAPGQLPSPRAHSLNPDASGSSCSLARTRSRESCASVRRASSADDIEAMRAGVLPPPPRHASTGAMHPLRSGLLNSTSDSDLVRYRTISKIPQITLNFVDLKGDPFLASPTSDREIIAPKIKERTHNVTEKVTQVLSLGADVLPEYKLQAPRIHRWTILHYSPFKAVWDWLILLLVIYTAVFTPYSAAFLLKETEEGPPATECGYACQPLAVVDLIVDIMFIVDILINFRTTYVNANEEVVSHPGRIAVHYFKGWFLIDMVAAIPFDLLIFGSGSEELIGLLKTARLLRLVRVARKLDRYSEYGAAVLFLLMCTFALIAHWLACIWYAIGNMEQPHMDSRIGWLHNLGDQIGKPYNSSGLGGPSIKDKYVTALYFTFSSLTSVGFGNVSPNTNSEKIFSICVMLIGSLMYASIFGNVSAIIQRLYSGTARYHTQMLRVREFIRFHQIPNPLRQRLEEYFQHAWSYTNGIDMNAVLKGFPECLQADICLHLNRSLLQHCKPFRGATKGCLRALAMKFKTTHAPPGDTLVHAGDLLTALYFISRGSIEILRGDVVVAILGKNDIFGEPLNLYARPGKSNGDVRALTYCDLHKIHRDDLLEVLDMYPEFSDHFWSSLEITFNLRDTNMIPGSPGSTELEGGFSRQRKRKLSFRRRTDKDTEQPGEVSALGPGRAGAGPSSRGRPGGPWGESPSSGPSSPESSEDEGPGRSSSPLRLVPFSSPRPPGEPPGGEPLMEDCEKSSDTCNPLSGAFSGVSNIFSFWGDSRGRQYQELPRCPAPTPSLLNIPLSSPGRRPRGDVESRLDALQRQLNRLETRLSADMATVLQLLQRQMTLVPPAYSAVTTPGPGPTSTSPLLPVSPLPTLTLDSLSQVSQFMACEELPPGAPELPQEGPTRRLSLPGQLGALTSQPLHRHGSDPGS
# Sequence of Luciferin 4-monooxygenase (Photinus pyralis) (P08659 whole entry, looked up): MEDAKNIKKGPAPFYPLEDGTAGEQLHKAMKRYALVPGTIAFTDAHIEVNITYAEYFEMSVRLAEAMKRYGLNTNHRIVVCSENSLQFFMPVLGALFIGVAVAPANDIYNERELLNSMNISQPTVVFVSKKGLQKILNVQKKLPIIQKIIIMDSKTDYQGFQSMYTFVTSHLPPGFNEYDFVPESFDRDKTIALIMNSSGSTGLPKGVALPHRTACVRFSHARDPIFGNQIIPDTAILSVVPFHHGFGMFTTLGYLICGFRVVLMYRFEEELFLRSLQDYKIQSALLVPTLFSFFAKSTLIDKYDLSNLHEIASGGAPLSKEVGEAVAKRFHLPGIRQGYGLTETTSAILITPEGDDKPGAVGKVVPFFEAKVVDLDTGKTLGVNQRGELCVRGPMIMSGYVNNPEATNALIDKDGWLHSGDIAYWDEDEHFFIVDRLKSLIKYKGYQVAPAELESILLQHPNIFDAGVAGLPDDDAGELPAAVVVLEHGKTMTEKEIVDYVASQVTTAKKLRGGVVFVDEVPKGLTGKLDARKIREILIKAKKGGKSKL
smiles,measurement,setting,value
C[C@@H]1[C@H](O)[C@@H](C)/C=C/C=C/C=C/C=C/C=C/C=C/C=C/[C@H](O[C@@H]2O[C@H](C)[C@@H](O)[C@H](N)[C@@H]2O)C[C@@H]2O[C@](O)(C[C@@H](O)C[C@@H](O)[C@H](O)CC[C@@H](O)C[C@@H](O)CC(=O)O[C@H]1C)C[C@H](O)[C@H]2C(=O)O,outcome,[1],inactive
same,outcome,[2],inactive
same,outcome,[3],inactive
same,outcome,[4],inactive
same,outcome,[5],inactive
same,outcome,[6],inactive
same,outcome,[7],inactive
same,outcome,[8],inactive
same,outcome,[9],inactive
same,outcome,[10],inactive
same,outcome,[11],inactive
same,outcome,[12],inactive
same,outcome,[13],inactive
same,outcome,[14],inactive
same,outcome,[15],inactive
same,outcome,[16],inactive
same,outcome,[17],inactive
same,outcome,[18],inactive
same,outcome,[19],inactive
same,outcome,[20],inactive
same,outcome,[21],inactive
same,outcome,[22],inactive
same,outcome,[23],inactive
same,outcome,[24],inactive
same,outcome,[25],inactive
same,outcome,[26],inactive
same,Potency,[27],inactive
same,outcome,[28],inactive
same,outcome,[29],inactive
same,Potency,[30],inactive
same,Potency,[31],inactive
same,outcome,[32],inactive
same,max response,[33],19.3%
same,outcome,[34],inactive
same,outcome,[35],inactive
same,activity change % (negative = inhibition),[36],2.02% (inactive)
same,Potency,[37],inactive
same,Potency,[38],inactive
same,outcome,[39],inactive
